Data reported in PubChem BioAssay AID1159580 (chemical genetic matrix, 2015).
Screen size: about 5,500 compounds; about 2,000 (36%) were called active. Roughly 18% stayed inconclusive and do not appear here. No stated cut-off is given here; in the data, active means normalized growth mostly below about 0.91 (no sharp cut-off); inconclusive means no clear call, values can overlap the other calls; inactive means mostly above about 0.92. The list shows a part of the results.

Assay: chemical genetic growth profiling, strain panel (AID 1159580);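 further: tested at 20 µM; growth read once vehicle control cultures reached saturation at 30 °C; 1 = growth at the plate median or of vehicle wells; lower values mean less growth of the strain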
Settings: growth OD

Measured: normalized growth

COc1ccc(-c2coc3c(O)c(OC)ccc3c2=O)cc1
inactive: S. cerevisiae deletion strains, locus YKL085W, strain MDH1 (second series), hits give low values 0.935 | S. cerevisiae deletion strains, locus YKL085W, strain MDH1, hits give low values 0.935 | S. cerevisiae deletion strains, locus YKL190W, strain CNB1, hits give low values 0.932 | S. cerevisiae deletion strains, locus YKR026C, strain gcn3, hits give low values 0.967 | S. cerevisiae deletion strains, locus YKR091W, strain srl3, hits give low values 0.961 | S. cerevisiae deletion strains, locus YLL001W, strain dnm1, hits give low values 0.914 | S. cerevisiae deletion strains, locus YLL026W, hits give low values 0.966 | S. cerevisiae deletion strains, locus YLL041C, strain sdh2, hits give low values 0.956 | S. cerevisiae deletion strains, locus YLR027C, strain aat2, hits give low values 0.964 | S. cerevisiae deletion strains, locus YLR058C, strain SHM2, hits give low values 0.9 | S. cerevisiae deletion strains, locus YLR102C, strain apc9, hits give low values 0.941 | S. cerevisiae deletion strains, locus YLR113W, strain HOG1, hits give low values 0.994 | S. cerevisiae deletion strains, locus YLR221C, strain rsa3, hits give low values 0.957 | S. cerevisiae deletion strains, locus YLR258W, strain gsy2, hits give low values 0.925 | S. cerevisiae deletion strains, locus YLR342W, strain FKS1 (second series), hits give low values 0.843 | S. cerevisiae deletion strains, locus YLR342W, strain FKS1, hits give low values 0.963 | S. cerevisiae deletion strains, locus YLR357W, strain rsc2, hits give low values 0.899 | S. cerevisiae deletion strains, locus YLR370C, strain arc18, hits give low values 0.974 | S. cerevisiae deletion strains, locus YLR371W, strain rom2, hits give low values 0.922 | S. cerevisiae deletion strains, locus YLR384C, strain iki3, hits give low values 0.989 | S. cerevisiae deletion strains, locus YML016C, strain PPZ1, hits give low values 0.925 | S. cerevisiae deletion strains, locus YML124C, strain tub3, hits give low values 0.937 | S. cerevisiae deletion strains, locus YMR058W, strain fet3, hits give low values 0.952 | S. cerevisiae deletion strains, locus YMR125W, strain sto1, hits give low values 0.964 | S. cerevisiae deletion strains, locus YMR129W, hits give low values 0.969 | S. cerevisiae deletion strains, locus YMR231W, strain pep5, hits give low values 0.987 | S. cerevisiae deletion strains, locus YNL067W, strain RPL9B, hits give low values 0.959 | S. cerevisiae deletion strains, locus YNL128W, strain TEP1, hits give low values 0.889 | S. cerevisiae deletion strains, locus YNL183C, strain NPR1, hits give low values 0.952 | S. cerevisiae deletion strains, locus YNL209W, strain ssb2, hits give low values 0.948 | S. cerevisiae deletion strains, locus YNL233W, strain BNI4, hits give low values 0.879 | S. cerevisiae deletion strains, locus YNL248C, strain rpa49, hits give low values 0.965 | S. cerevisiae deletion strains, locus YNL250W, strain rad50, hits give low values 0.928 | S. cerevisiae deletion strains, locus YNL271C, strain bni1, hits give low values 0.941 | S. cerevisiae deletion strains, locus YNL322C, strain KRE1, hits give low values 0.939 | S. cerevisiae deletion strains, locus YNR049C, strain mso1, hits give low values 0.995 | S. cerevisiae deletion strains, locus YNR052C, strain pop2, hits give low values 0.925 | S. cerevisiae deletion strains, locus YOL012C, strain htz1 0.727 | S. cerevisiae deletion strains, locus YOR001W, strain rrp6, hits give low values 0.974 | S. cerevisiae deletion strains, locus YOR061W, strain CKA2, hits give low values 0.912 | S. cerevisiae deletion strains, locus YOR069W, strain VPS5, hits give low values 0.941 | S. cerevisiae deletion strains, locus YOR070C, strain gyp1, hits give low values 0.994 | S. cerevisiae deletion strains, locus YOR080W, strain dia2, hits give low values 0.992 | S. cerevisiae deletion strains, locus YOR083W, strain WHI5, hits give low values 0.902 | S. cerevisiae deletion strains, locus YOR106W, strain vam3, hits give low values 0.882 | S. cerevisiae deletion strains, locus YOR136W, strain idh2, hits give low values 0.927 | S. cerevisiae deletion strains, locus YOR231W, strain MKK1, hits give low values 1.02 | S. cerevisiae deletion strains, locus YOR265W, strain rbl2, hits give low values 0.984 | S. cerevisiae deletion strains, locus YOR270C, strain vph1, hits give low values 0.888 | S. cerevisiae deletion strains, locus YOR316C, strain cot1, hits give low values 0.943 | S. cerevisiae deletion strains, locus YPL106C, strain sse1, hits give low values 0.903 | S. cerevisiae deletion strains, locus YPL240C, strain hsp82, hits give low values 0.946 | S. cerevisiae deletion strains, locus YPL256C, strain CLN2, hits give low values 0.989 | S. cerevisiae deletion strains, locus YPR141C, strain kar3, hits give low values 0.932 | S. cerevisiae deletion strains, locus YPR167C, strain met16, hits give low values 0.926
active: S. cerevisiae deletion strains, locus YKL009W, strain mrt4, hits give low values 0.865 | S. cerevisiae deletion strains, locus YKL068W, hits give low values 0.94 | S. cerevisiae deletion strains, locus YKL160W, strain elf1, hits give low values 0.869 | S. cerevisiae deletion strains, locus YKR001C, strain vps1, hits give low values 0.82 | S. cerevisiae deletion strains, locus YLR039C, strain RIC1, hits give low values 0.491 | S. cerevisiae deletion strains, locus YLR262C, strain YPT6 (second series), hits give low values 0.736 | S. cerevisiae deletion strains, locus YLR268W, strain sec22, hits give low values 0.766 | S. cerevisiae deletion strains, locus YLR320W, strain mms22, hits give low values 0.827 | S. cerevisiae deletion strains, locus YLR330W, strain CHS5, hits give low values 0.838 | S. cerevisiae deletion strains, locus YLR418C, strain cdc73, hits give low values 0.722 | S. cerevisiae deletion strains, locus YML032C, strain rad52, hits give low values 0.862 | S. cerevisiae deletion strains, locus YML120C, strain ndi1, hits give low values 0.893 | S. cerevisiae deletion strains, locus YMR078C, strain ctf18, hits give low values 0.864 | S. cerevisiae deletion strains, locus YMR205C, strain PFK2, hits give low values 0.824 | S. cerevisiae deletion strains, locus YMR223W, strain ubp8, hits give low values 0.881 | S. cerevisiae deletion strains, locus YMR307W, strain GAS1, hits give low values 0.58 | S. cerevisiae deletion strains, locus YNL071W, strain lat1, hits give low values 0.571 | S. cerevisiae deletion strains, locus YNL298W, strain CLA4, hits give low values 0.904 | S. cerevisiae deletion strains, locus YNL307C, strain MCK1, hits give low values 0.595 | S. cerevisiae deletion strains, locus YNL322C, strain KRE1 (second series), hits give low values 0.839 | S. cerevisiae deletion strains, locus YOL147C, strain pex11, hits give low values 0.836 | S. cerevisiae deletion strains, locus YOR144C, strain elg1, hits give low values 0.894 | S. cerevisiae deletion strains, locus YOR184W, strain ser1, hits give low values 0.708 | S. cerevisiae deletion strains, locus YOR290C, strain snf2, hits give low values 0.807 | S. cerevisiae deletion strains, locus YPL051W, strain arl3, hits give low values 0.87 | S. cerevisiae deletion strains, locus YPL078C, strain atp4, hits give low values 0.836 | S. cerevisiae deletion strains, locus YPR119W, strain clb2, hits give low values 0.928 | S. cerevisiae deletion strains, locus YPR163C, strain tif3, hits give low values 0.694 | S. cerevisiae deletion strains, strain wtn01, hits give low values 0.846 | S. cerevisiae strains, strain wild type, hits give low values 0.83
